We go through 58 compounds from PubChem BioAssay AID1445 (SRMLSC, 2008).

The campaign covered roughly 220,000 compounds. About 910 (0.41%) were called active.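 How the source made its calls: active means primary inhibition above the hit cutoff, then over 50% inhibition at one or more dose response concentrations (cut at about 23% in these data, passing the limit was not always enough); inconclusive means conflicting primary data, or primary hits not chosen for dose response; inactive means low primary inhibition, or under 50% at every dose.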 Many of the other results were omitted from the sample, so actives are more common in it than they were. Entries with a potency or affinity are not part of this list.

Sequence of Aminopeptidase N (Plasmodium falciparum (isolate 3D7)) (O96935 whole entry, looked up): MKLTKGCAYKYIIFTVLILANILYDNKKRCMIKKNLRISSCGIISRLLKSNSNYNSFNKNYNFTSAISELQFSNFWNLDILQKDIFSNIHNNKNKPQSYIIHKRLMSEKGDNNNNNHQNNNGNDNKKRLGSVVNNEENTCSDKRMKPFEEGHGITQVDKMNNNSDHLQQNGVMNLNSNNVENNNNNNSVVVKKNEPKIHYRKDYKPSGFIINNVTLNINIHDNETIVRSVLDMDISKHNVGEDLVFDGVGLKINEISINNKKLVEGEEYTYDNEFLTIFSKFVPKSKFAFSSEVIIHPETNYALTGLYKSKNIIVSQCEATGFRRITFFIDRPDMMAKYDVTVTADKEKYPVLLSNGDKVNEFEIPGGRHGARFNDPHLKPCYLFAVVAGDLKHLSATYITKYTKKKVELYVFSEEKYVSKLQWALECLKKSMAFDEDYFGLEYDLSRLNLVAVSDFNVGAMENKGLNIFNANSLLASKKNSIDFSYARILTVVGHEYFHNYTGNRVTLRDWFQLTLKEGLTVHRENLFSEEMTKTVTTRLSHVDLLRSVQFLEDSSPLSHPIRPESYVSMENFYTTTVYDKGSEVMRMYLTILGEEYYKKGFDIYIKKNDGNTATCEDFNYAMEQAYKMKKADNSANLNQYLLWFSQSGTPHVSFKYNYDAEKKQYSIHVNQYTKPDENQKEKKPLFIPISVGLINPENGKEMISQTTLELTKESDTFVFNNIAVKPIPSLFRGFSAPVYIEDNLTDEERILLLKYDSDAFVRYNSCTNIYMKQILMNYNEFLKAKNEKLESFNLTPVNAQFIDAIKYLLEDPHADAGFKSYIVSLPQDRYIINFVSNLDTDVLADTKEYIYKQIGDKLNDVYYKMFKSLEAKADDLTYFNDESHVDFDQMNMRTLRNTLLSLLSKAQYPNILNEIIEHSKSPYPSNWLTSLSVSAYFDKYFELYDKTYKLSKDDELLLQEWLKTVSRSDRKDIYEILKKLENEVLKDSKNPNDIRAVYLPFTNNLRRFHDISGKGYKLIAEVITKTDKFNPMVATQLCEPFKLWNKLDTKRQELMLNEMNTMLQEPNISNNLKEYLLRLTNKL

This assay concerns the target Aminopeptidase N (Plasmodium falciparum (isolate 3D7)) (UniProt O96935). The experiment in a line: P. falciparum M1AAP inhibitors, biochemical, fluorogenic H-Leu-NHMec substrate, 1536-well (AID 1445).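 Further: plate controls were DMSO full reaction for no effect and no enzyme background for full effect.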 Particulars: recombinant M1AAP, H-Leu-NHMec fluorogenic kinetic assay; at 30 µM, hits give high values unless noted.
Consider `O=C(NC1CCCCC1)N1CCN(C(=O)c2ccco2)CC1`, for which the inhibition is -0.86% (inactive).
As for `CN(C)CCCN1C(=O)c2oc3ccccc3c(=O)c2C1c1cccs1` (stereo not drawn), the inhibition is 10.7% (inactive).
As for `COc1cc(/C=C/C(=O)O)cc(S(=O)(=O)Nc2ccc3nc(C)sc3c2)c1OC`, the inhibition was 3.42% (inactive).
Consider `Cn1c(=O)c2cc(S(=O)(=O)Nc3cc(C(=O)O)cc(C(=O)O)c3)ccc2n(C)c1=O`, for which the inhibition was 2.45% (inactive).
For `Cc1ccc(C(=O)NC(=S)Nc2ccc(CN3CCCCC3)cc2)c(C)c1`, the inhibition is 5.24% (inactive).
With `CCCn1c(N2CCN(C)CC2)nc2c1c(=O)[nH]c(=O)n2C`, the inhibition is -4.63% (inactive).
Take `O=C(CSc1nnc(NCc2ccccc2)s1)NC1CCS(=O)(=O)C1` (stereo not drawn): the inhibition is -0.46% (inactive).
The value for `O=[N+]([O-])c1cccc(NC2=NCCC2)c1` was 3.59% (inactive); that for `CCC1=NN2C(=N)/C(=C\c3ccc(OCc4cc(=O)n5nc(CC)sc5n4)c(OC)c3)C(=O)N=C2S1` was 32.8% (inactive); that for `N#C/C(=N\Nc1cccc(Cl)c1)C(=O)c1ccccc1` was 23.3% (active).
Take `Cc1ccc(C(=O)NC2CCN(CC(=O)NCc3cccs3)CC2)cc1`: the inhibition is 15.8% (inactive).
`COc1cc2c(cc1OC)CN(C(=O)CSc1nc(C)cc(C)c1C#N)CC2`: the inhibition is 3.39% (inactive).
As for `COc1ccc2c(CC(=O)NCC3CCC(C(=O)O)CC3)cc(=O)oc2c1` (stereo not drawn), the inhibition was 3.73% (inactive).
Next, `Cn1ncc(Br)c1C(=O)Nc1ccc(Br)cn1`: -3.07% (inactive).
Turning to `COc1ccc(C(c2c(C)n(C)n(-c3ccccc3)c2=O)c2c(C)n(C)n(-c3ccccc3)c2=O)cc1O`, the inhibition was 2.02% (inactive).
With `O=C(Nc1cccc(NC(=O)c2cccs2)c1)c1ccco1`, the inhibition is 14.8% (inactive).
Turning to `O=C(O)c1ccc(CNC(=O)c2ccccc2NC(=O)c2ccc([N+](=O)[O-])cc2)cc1`, the inhibition was 1.28% (inactive).
Regarding `CCC(c1nnnn1Cc1ccco1)N(Cc1cc2cc(OC)ccc2[nH]c1=O)C1CCCCC1` (stereo not drawn), the inhibition was 14.1% (inactive).
Next, `Cc1nc(S/C(=C/c2ccc(-c3ccc(Cl)cc3)o2)C(=O)O)n[nH]1`: -6.28% (inactive); `COc1cccc(CNC(=O)C2CCN(S(=O)(=O)c3cccs3)CC2)c1`: 10.2% (inactive); `Cc1ccc(-c2n[nH]c(=O)c3ccccc23)cc1N`: 12.6% (inactive).
With `O=c1cc(-c2ccccc2Cl)oc2c(NS(=O)(=O)c3ccccc3OC(F)(F)F)ccc(O)c12`, the inhibition is 3.26% (inactive).
As to `CSc1cccc(NC(=S)N2CCC(N(C)C3CCCCCC3)CC2)c1`, the inhibition is 5.52% (inactive).
As for `O=C(CCC1CCCC1)N1CCN(C(=O)COc2ccccc2)CC1`, the inhibition is 21.1% (inactive).
The value for `CCN(CC)CCOC(=O)c1cccc2c1-c1ccccc1C2O` (stereo not drawn) was 1.02% (inactive).
With `Cc1ccc(CNC(=O)C2CCCN(S(=O)(=O)c3cccnc3)C2)cc1` (stereo not drawn), the inhibition is 13% (inactive).
Next, `CSc1nc(N(C)CCO)c2sc3nc(-c4ccco4)c4c(c3c2n1)CCC4`: 11.4% (inactive); `C=CCn1c(COc2ccc(Cl)cc2)nnc1SCC(=O)N/N=C/c1ccccc1`: 0.22% (inactive); `COc1cc(/C=N\NC(=O)c2sc(N)nc2C)cc(OC)c1OC`: 8.26% (inactive).
Regarding `O=C1CC(c2cccs2)c2ccc3ccccc3c2N1` (stereo not drawn), the inhibition was 0.72% (inactive).
As for `COc1cc(/C=C2\SC(c3ccc(C)cc3)=NC2=O)cc(OC)c1OC`, the inhibition was -0.48% (inactive).
Take `O=S(=O)(Nc1ncnc2sc3c(c12)CCC3)c1cc(F)ccc1F`: the inhibition was 11.3% (inactive).
As for `O=C(O)Cn1cc(/C=N/NC(=O)c2cc3cc(Br)ccc3o2)c2ccccc21`, the inhibition was 18.5% (inactive).
The value for `O=C1c2ccccc2C(=O)N1Cc1nc2ccccc2o1` was 13% (inactive).
As to `NS(=O)(=O)c1ccc(CCNC(=O)CN2CCCCC2)cc1`, the inhibition is -1.82% (inactive).
Consider `C=CCOC(=O)C1=C[C@@H](c2coc3ccccc3c2=O)C[C@@H](OCc2ccc(CO)cc2)O1`, for which the inhibition was 6.22% (inactive).
As for `CCOc1ccc2ncc(S(=O)(=O)c3ccccc3)c(N3CCN(c4ccc(OC)cc4)CC3)c2c1`, the inhibition is 3.98% (inactive).
Next, `COc1ccccc1C(=O)Nc1ccccc1C(=O)N1CCCC1`: 5.88% (inactive); `CO/N=C/C(=N\Nc1ccc(OC)cc1)C(=O)c1ccc(OC)cc1`: 12% (inactive).
In the case of `C=CCn1c(=O)c2ccccc2n2c(SCc3nnc(-c4ccccc4Br)o3)nnc12`, the inhibition was 2.98% (inactive).
The value for `O=S(=O)(Nc1nc2ccc(S(=O)(=O)N3CCCC3)cc2s1)c1ccc(F)cc1` was 17.8% (inactive); that for `CCn1c(COc2cccc(OC)c2)nnc1SCC(=O)Nc1cccc(OC)c1` was -3.8% (inactive); that for `O=C(c1cccc([N+](=O)[O-])c1)N1CCN(Cc2ccc3c(c2)OCO3)CC1` was 0.06% (inactive).
The value for `Cc1cc(Cl)c2ccc(Cl)cc2n1` was 0.44% (inactive); that for `O=C(Nc1cccc(C(F)(F)F)c1)c1ccc2nc(-c3ccco3)c(-c3ccco3)nc2c1` was 23.9% (active).
As for `COc1ccc(C=O)cc1OS(=O)(=O)c1ccc(NC(C)=O)cc1`, the inhibition is 4.39% (inactive).
Regarding `O=C(Cc1c(C(=O)O)[nH]c2ccc(Cl)cc12)Nc1ccc2c(c1)OCCO2`, the inhibition was 4.87% (inactive).
In the case of `O=C(CSc1nnc(CCCN2C(=O)c3cccc4cccc(c34)C2=O)n1-c1ccccc1)N1CCCCC1`, the inhibition was 3.42% (inactive).
For the compound `COc1ccc(C)cc1NC(=O)c1cc2ccccc2o1`, the inhibition was -2.39% (inactive).
As to `N=C(N)N=Nc1c(O)[nH]c2ccc(Br)cc12`, the inhibition was 10.3% (inactive).
Next, `O=c1c2ccccc2nnn1Cc1ccccc1Cl`: -2.79% (inactive); `CC1(C)Cc2c(sc3c2c(N)nc(=S)n3Cc2ccc(Br)cc2)CO1`: 5.16% (inactive); `O=C(Cc1ccccc1)Nn1c(-c2ccccc2)nc2ccccc2c1=O`: 3.49% (inactive).
For the compound `O=C1OCC=C1NNC(=O)c1cccnc1`, the inhibition was 4.75% (inactive).
The value for `O=c1cc(C23CC4CC(CC(C4)C2)C3)[nH][nH]1` was -6.62% (inactive).
The value for `Cc1cc(C)nc(SCC(=O)Nc2ccc(S(=O)(=O)Nc3ncccn3)cc2)n1` was 3.26% (inactive); that for `COc1ccc(Oc2c(C)oc3c(CN(C)C)c(O)ccc3c2=O)cc1` was 2.59% (inactive).
In the case of `O=C1c2ccccc2C(=O)N1c1nc2nccc(-c3ccccc3)n2n1`, the inhibition was -0.09% (inactive).
